Compounds with a hit are over-represented: about 2.8% of the library has one in this group of screens.
TRPM1 prom inh = reduces MITF-dependent TRPM1 promoter luciferase signal. inhibition, % at 12.5 µM. SK-MEL-5 TRPM1 promoter luciferase, 24 h. actives 0.83% (n = 330,000);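 active means mean inhibition across replicates of 60% or more, whatever share of single replicates reaches that level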
HIF-2a block = blocks HIF-2a reporter activity; actives 0.72% (n = 360,000); 786-0 RCC cells HIF-2a reporter, luciferase luminescence, overnight; inhibition, % at 18.8 µM;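 active means inhibition of the luminescence signal of 40% or more relative to plate controls, in a single-dose primary screen at 18.75 µM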
Beta2AR agonist = agonists of human beta-2 adrenergic receptor inducing internalization; Am2.2-beta2AR cells, FAP receptor internalization, flow cytometry; response, % (no concentration beside the values); actives 0.43% (n = 340,000); AID 504454;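 active means response above a set limit, near 3 SD of response in nonfluorescent compounds, cut at about 42% in these data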
Target sequence (P07550 whole entry, looked up): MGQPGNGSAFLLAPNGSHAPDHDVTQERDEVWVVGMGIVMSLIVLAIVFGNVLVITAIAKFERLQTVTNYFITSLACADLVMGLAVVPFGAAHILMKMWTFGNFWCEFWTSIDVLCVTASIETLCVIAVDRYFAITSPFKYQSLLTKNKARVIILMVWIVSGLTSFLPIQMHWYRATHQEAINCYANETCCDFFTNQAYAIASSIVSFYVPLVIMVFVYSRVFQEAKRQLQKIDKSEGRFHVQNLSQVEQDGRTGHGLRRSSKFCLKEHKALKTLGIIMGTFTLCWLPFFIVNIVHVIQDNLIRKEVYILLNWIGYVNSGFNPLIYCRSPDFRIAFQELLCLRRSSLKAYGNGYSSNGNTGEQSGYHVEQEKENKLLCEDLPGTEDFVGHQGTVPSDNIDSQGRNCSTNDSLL
Peg3 prom inh-1 = Peg3 promoter activity inhibition; actives 1.7% (n = 360,000); HeLa PEG-Prom luciferase reporter, luminescence, overnight; inhibition, % at 20 µM;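 active means inhibition of at least 50% at 20 µM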
KKLEB tox = reduces viability of KKLEB cystic fibrosis airway cells | KKLEB CF airway cells viability, ATPlite luminescence, overnight; stronger effect = lower value; cells stimulated with P. aeruginosa culture filtrate | actives 0.36% (n = 360,000) | activity change (cytotoxicity), % at 5 µM;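 active means corrected activity change at or below -50% at 5 µM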
CF NFkB block = blocks PAF-induced NF-kB reporter in cystic fibrosis cells. KKLEB NF-kB-GFP reporter, GFP fluorescence overnight. inhibition, % at 5 µM. actives 0.86% (n = 360,000). AID 588850;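 active means at least 50% inhibition at 5 µM, scaled per plate between neutral and stimulator controls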;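 further: PAF is a Pseudomonas aeruginosa culture filtrate used as stimulus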
Peg3 prom inh-2 = confirmation of Peg3 promoter inhibitors. shares compounds with Peg3 prom inh-1. HeLa PEG-Prom luciferase reporter, luminescence, overnight. inhibition, % at 20 µM. actives 84% (n = 1,300). AID 602417;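 active means at 20 µM dose, 40% or more inhibition averaged across four replicates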
Mdm2 MdmX conf = confirmation of inhibitors of human Mdm2/MdmX interaction, set 2; actives 99% (n = 740); shares compounds with HIF-2a block; inhibition, % at 8 µM; AID 504601; SaOS-2 split-luciferase Mdm2/MdmX complementation, luminescence;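 active means mean inhibition of the luminescence signal across two replicates at or above 26 percent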
HIF-2a inh conf = confirmation of HIF-2a inhibitors. 786-0 RCC cells, HIF-2a luciferase reporter luminescence, overnight. actives 56% (n = 1,800). shares compounds with HIF-2a block. inhibition, % at 18.8 µM;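 active means mean inhibition across four replicates of at least 40 percent at the single tested concentration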
HIF-1a counter = counter-screen for HIF-2a inhibitors: HIF-1a inhibition in MiaPaCa-2 cells; shares compounds with HIF-2a block; MiaPaCa-2 HIF-1a luciferase reporter, desferoxamine, overnight; inhibition, % at 18.8 µM; actives 72% (n = 1,800); AID 651589;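 active means mean inhibition of the reporter signal across four replicates at the single tested dose of 50% or more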
Each line names hits and unclear results; the compound was inactive in the other large screens (follow-up assays come after a bar, where shown).

CC(=O)Nc1cccc(-c2cc(NC(C)=O)c3ncc(-c4ccc(C(C)=O)cc4)n3c2)c1	none (no result: TRPM1 prom inh, Beta2AR agonist)
CCCCn1c2c(c(=N)c3ccccc31)CCC2	none
O=C(Nc1ccccn1)c1cc2ccccc2o1	TRPM1 prom inh 62, HIF-2a block 45, Peg3 prom inh-1 51 | Peg3 prom inh-2 45 | HIF-2a inh conf 70 | HIF-1a counter 61
C/C(=N\Nc1ccc2nncn2n1)c1ccccn1	Peg3 prom inh-1 60 (no result: TRPM1 prom inh) | Peg3 prom inh-2 60 | Mdm2 MdmX conf 83
O=C(Nc1ccc(-c2ccccc2)cc1)c1ccc2c(c1)S(=O)(=O)c1ccccc1C2=O	none
CC1CCC(C(C)C)C(OC(=O)CSc2nccc(=O)[nH]2)C1 (stereo not drawn)	none
CCCCNC(=O)c1nc(C2CCN(S(=O)(=O)c3c(OC)cccc3OC)CC2)oc1-c1ccccc1	none (no result: TRPM1 prom inh, Beta2AR agonist, Peg3 prom inh-1, KKLEB tox, CF NFkB block)
CC(O)(c1ccc(F)c(F)c1)c1nc(-c2ccccc2)cs1 (stereo not drawn)	none (no result: TRPM1 prom inh, Beta2AR agonist)
COc1ccc(CNC(=O)C2(C)Cc3c(-c4ccc5c(c4)OCO5)ccnc3O2)cc1OC (stereo not drawn)	none (no result: TRPM1 prom inh, Beta2AR agonist)
COc1ccc(NC(=O)C2(C)Cc3c(-c4ccc(C(N)=O)cc4)ccnc3O2)cn1 (stereo not drawn)	none (no result: TRPM1 prom inh, Beta2AR agonist)
O=C(O)c1ccc(N/N=C/c2ccc3nccnc3c2)cc1	TRPM1 prom inh 99, HIF-2a block 91, Peg3 prom inh-1 99 | Peg3 prom inh-2 96 | HIF-2a inh conf 96 | HIF-1a counter 83
Cc1c(CC(=O)N[C@@H](CCCNC(N)=O)C(=O)O)c(=O)oc2cc3oc4c(c3cc12)CCCC4	none
Cc1nn(C(C)(C)C)c(C)c1/C=N/OC(=O)Nc1ccc(Cl)cc1	TRPM1 prom inh 79, HIF-2a block 91, Peg3 prom inh-1 96, KKLEB tox -56 | Peg3 prom inh-2 95 | Mdm2 MdmX conf 101 | HIF-2a inh conf 96 | HIF-1a counter 103
COc1cc(CNC(=O)Nc2nc(C(N)c3ccccc3)cs2)cc(OC)c1OC (stereo not drawn)	none (no result: TRPM1 prom inh, Beta2AR agonist)
CC1CCN(c2ccc(-c3cccc(NC(=O)C(F)(F)F)c3)nn2)CC1	HIF-2a block 88, Peg3 prom inh-1 86, KKLEB tox -66 | Peg3 prom inh-2 87 | HIF-2a inh conf 94 | HIF-1a counter 93
Cc1ccccc1-c1ccc(/C=C2/SC(N3CCOCC3)=NC2=O)o1	none
O=C1CSC(=S)N1Cc1cccnc1	HIF-2a block 47, Peg3 prom inh-1 96 | Peg3 prom inh-2 50 | Mdm2 MdmX conf 101
CCOC(=O)c1ccc2nc(Nc3nc4ccc(F)cc4s3)sc2c1	TRPM1 prom inh 96, HIF-2a block 91, Peg3 prom inh-1 96 | Peg3 prom inh-2 93 | HIF-2a inh conf 93 | HIF-1a counter 73
COc1ccc(-c2nc3cc(C)c(Br)c(C)n3c2Cc2ccc(C)cc2)cc1OC	none (no result: TRPM1 prom inh, Beta2AR agonist)
O=C(Nc1cccc(-c2ccc(N3CCCCC3)nn2)c1)C(F)(F)F	TRPM1 prom inh 62, HIF-2a block 74, Peg3 prom inh-1 77 | Peg3 prom inh-2 75 | HIF-2a inh conf 88 | HIF-1a counter 73
Cc1ccc2nc(NC(=O)c3ccco3)sc2c1	HIF-2a block 48, Peg3 prom inh-1 69 | Peg3 prom inh-2 inactive | HIF-2a inh conf 71 | HIF-1a counter 68

From PubChem BioAssay
